The results in this text go back to PubChem BioAssay AID624305 (National Center for Advancing Translational Sciences (NCATS), 2012).

Records with an inconclusive call do not appear. Active and inactive are the calls of the source. The call rests on the fitted dose curve; in most records, active means well fitted activation curve with a large enough effect; inconclusive means small, poorly fitted or top-dose-only effect; inactive means no such curve, though single readings can be large or run the other way.
Potency means the concentration at half of the fitted maximal effect.

The assay is described as follows: qHTS assay for re-activators of p53 using a Luc reporter: Hit Validation. Further: nearly all actives have a fitted effect of over 75% in size. On activation: 0% is about no effect. The note with it: p53-responsive luciferase reporter cells, luminescence, H1299 line expressing heat-sensitive Ala138Val p53; series mostly up to 46.1 µM; activation: at the top concentration. The essentials: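 H1299 (p53-null) cells stably carrying p53-A138V and a BP100-luciferase reporter, 1000 cells/well, treated 24 h at 37 deg C. Compounds at several concentrations, 1:5 dilution; nocodazole control; luminescence read after 10 min with detection reagent.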
(qHTS replaces the single test concentration by a dilution series.)
Take `COc1ccc(N2CCN(C3CCCN(Cc4cccc(OC)c4)C3)CC2)cc1` (centres undefined): the “activation” value is 37% (inactive).

For `Cc1cccc(NC(=O)c2ccccn2)c1C`, the Potency was 14.6 µM (active). Regarding `O=C(O)CCCC(=O)NCCc1ccncc1`, the “activation” value was -83.3% (inactive).

As to `Cc1ccccc1-c1noc(N)c1C#N`, the “activation” value was 8.85% (inactive). On the same count and under the same terms, then `Cc1cccc(NC(=S)NC(=O)C2CC2)c1`, with 40.1% (inactive); and `COCCSc1ccccc1C(=O)Nc1cc(C)ccn1`, with 20.8% (inactive); and `O=C(COC(=O)CNC(=O)c1ccc([N+](=O)[O-])o1)Nc1ncc(C(F)(F)F)cc1Cl`, with -84.4% (inactive). For `CN(C)c1cccc(C(=O)NNC(=O)CN2C(=O)C3CC=CCC3C2=O)c1` (centres undefined), the Potency is 2.31 µM (active). The same measure, in the same setting: then `O=C(Nc1cccc(O)c1)C(=O)Nc1ccccn1`, with 2.31 µM (active). On to `CC(Sc1nc(N)cc(=O)[nH]1)C(=O)NNC(=O)c1cccc(Cl)c1` (centres undefined), for which the “activation” value was -18.8% (inactive). `COc1ccccc1-c1nc(-c2ccc(Br)o2)no1`: the Potency is 0.366 µM (active). On to `O=C(NC(=S)Nc1nc2ccccc2s1)c1ccco1`, for which the Potency is 0.58 µM (active). On the same count and under the same terms, then `O=C(CSc1nnc(-c2ccc3c(c2)OCCO3)o1)N1CCCC1`, with 7.31 µM (active); and `C=CCn1c(C)cc(C(=O)CSc2nc3ccccc3o2)c1C`, with 0.731 µM (active). Still for that read-out and setting: next, `O=C(Nc1nc2ccccc2s1)c1ccc2c(c1)OCO2`: 0.206 µM (active); `CC(C)/C=C1\CC/C(=C\c2ccc(N(C)C)cc2)C1=O`: 2.91 µM (active). Turning to `Cc1nn(-c2ccccc2)c(C)c1/C=N/Nc1nc2ccccc2[nH]1`, the Potency was 0.731 µM (active). `Cc1cccc(NC(=O)/C=C/c2ccc([N+](=O)[O-])s2)c1`: the “activation” value was -39.1% (inactive). On the same count and under the same terms, then `Cc1nc(NCCc2ccccc2)c2nnn(Cc3ccccc3Cl)c2n1`, with 38.5% (inactive).
